PubChem BioAssay (Tox21)
Several values for one entry are separate records, joined by “and”; a condition that tells them apart may be missing. Equal values may be shown once. A number with no mark means an inactive call. Inconclusive results are not listed. A call without a number means that no potency is given here. Activity calls are given as the source filed them. The call rests on the fitted dose curve; in most records, active means well fitted curve in the direction sought with a large enough effect in the repeat runs; inconclusive means weak or mixed curves; inactive means no such curve, though single readings can be large; an effect the other way counts as inactive or inconclusive.

What was measured:
[1] = A CellTox Green Cytotoxicity Assay to monitor cytotoxicity in HepG2 cells - 0 hour (AID 1224882); further: nearly all actives have a fitted effect of over 35% in size; further: potency means the concentration at half of the fitted maximal effect
Outline: (§1)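 HepG2 cells, 600/well, preincubated 5 h with CellTox Green dye, then exposed to Tox21 compounds in DMSO at 37 C for up to 40 h. Dead-cell DNA fluorescence read at the indicated time point.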

[2] = A CellTox Green Cytotoxicity Assay to monitor cytotoxicity in HepG2 cells - 32 hour (AID 1224883); further: nearly all actives have a fitted effect of over 50% in size; further: potency means the concentration at half of the fitted maximal effect
Outline: as §1

[3] = A CellTox Green Cytotoxicity Assay to monitor cytotoxicity in HEK293 cells - 8 hour (AID 1224884); further: nearly all actives have a fitted effect of over 35% in size; further: potency means the concentration at half of the fitted maximal effect
Outline: (§2)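 HEK293 cells, 600/well, were preincubated 5 hours and then exposed to compounds at 37 C for up to 40 hours. A cell-impermeant cyanine dye staining dead-cell DNA was read by fluorescence at 0, 8, 16, 24, 32 and 40 h time points.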

[4] = qHTS RealTime-Glo MT Cell Viability Assay in HepG2 cells - 16 hour (AID 1224885); further: nearly all actives have a fitted effect of over 50% in size; further: potency means the concentration at half of the fitted maximal effect
Outline: (§3)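 HepG2 cells were seeded at 600 cells/well together with NanoLuc luciferase and a cell-permeant prosubstrate, preincubated 5 h at 37 C/5% CO2, then pin-dosed with compounds in DMSO. Nonlytic luminescence from viable cells was read at each time point.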

[5] = qHTS RealTime-Glo MT Cell Viability Assay in HEK293 cells - 8 hour (AID 1224887); further: nearly all actives have a fitted effect of over 50% in size; further: potency means the concentration at half of the fitted maximal effect
Outline: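 600 cells/well were plated with the nonlytic NanoLuc/prosubstrate reagent, pre-incubated 5 h, then given 23 nL of compound in DMSO. Incubation at 37 C for 40 h, with luminescence from viable-cell-reduced substrate read repeatedly from 0 h.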

[6] = A CellTox Green Cytotoxicity Assay to monitor cytotoxicity in HEK293 cells - 16 hour (AID 1224888); further: nearly all actives have a fitted effect of over 35% in size; further: potency means the concentration at half of the fitted maximal effect
Outline: as §2

[7] = qHTS RealTime-Glo MT Cell Viability Assay in HepG2 cells - 0 hour (AID 1224889); further: nearly all actives have a fitted effect of over 50% in size
Outline: as §3

[8] = A CellTox Green Cytotoxicity Assay to monitor cytotoxicity in HepG2 cells - 8 hour (AID 1224890); further: nearly all actives have a fitted effect of over 45% in size; further: potency means the concentration at half of the fitted maximal effect
Outline: as §1

[9] = qHTS assay to identify small molecule antagonists of the estrogen receptor alpha (ER-alpha) signaling pathway using the BG1 cell line in the presence of 0.1 nM 17-beta-estradiol - cell viability counter screen (AID 1259241); further: nearly all actives have a fitted effect of over 40% in size
Outline: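 VM7Luc4E2, 4,000 cells/well, phenol red-free medium + 10% charcoal-stripped FBS; 24 hr plating; cpd + 0.1 nM E2 final, 22 hr 37C/5% CO2; CellTiter-Fluor 30 min, fluorescence.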

[10] = qHTS RealTime-Glo MT Cell Viability Assay in HEK293 cells - 24 hour (AID 1224886)
Outline: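 HEK293 cells were seeded at 600 cells/well together with NanoLuc luciferase and cell-permeant prosubstrate, preincubated 5 h at 37 C/5% CO2, then given compound in DMSO by pintool. Luminescence from viable-cell prosubstrate reduction was read repeatedly over 40 h.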

Row | Compound | Potency [1] | Potency [2] | Potency [3] | Potency [4] | Potency [5] | Potency [6] | Potency [7] | Potency [8] | Potency [9] | Potency [10]
1 | OCCCS | inactive | inactive | inactive | inactive | inactive | inactive | inactive | inactive | inactive | 
2 | COc1ccc2sc(C(=O)Nc3nnn[nH]3)c(OC(C)C)c2c1 | inactive | inactive | inactive | inactive | inactive |  | inactive | inactive | inactive | 
3 | Nc1ccc2cc3ccc(N)cc3nc2c1 | 49 µM (active) and 23.9 µM (active) | 49 µM (active) and 21.3 µM (active) | 49 µM (active) and 21.3 µM (active) |  | 24.5 µM (active) | 49 µM (active) and 21.3 µM (active) |  |  |  | 2.45 µM (active) and 3.01 µM (active)
4 | CNC(=S)NN | inactive | inactive | inactive | inactive | inactive | inactive | inactive | inactive | inactive | 
5 | CCOC(=O)CC(C)O (configuration not stated) | inactive | inactive | inactive | inactive |  | inactive | inactive |  |  | 
6 | Cc1cc(=O)[nH]c(=O)[nH]1 | inactive | inactive | inactive | inactive | inactive | inactive | inactive | inactive | inactive | 
7 | CCCCOCC | inactive | inactive | inactive | inactive |  | inactive |  |  | inactive | 
8 | CCOC(OCC)C(=O)c1ccccc1 | inactive | inactive | inactive | inactive |  | inactive | inactive | inactive |  | 
9 | CC(=O)c1ccccc1N | inactive | inactive | inactive | inactive |  | inactive | inactive | inactive | inactive | 
10 | CC(C)c1cccc(C(C)C)c1N1C(=O)c2ccc(O)cc2C1=O | inactive | 24.5 µM (active) | inactive | 49 µM (active) | inactive | inactive | inactive | 38.9 µM (active) | inactive | 
11 | CN(Cc1cc(Br)cc(Br)c1N)C1CCCCC1 | inactive | 12 µM (active) | inactive | inactive |  |  | inactive |  | inactive | 
12 | SCCCCCCCCS | inactive | 19.5 µM (active) | inactive | inactive | inactive |  | inactive |  | inactive | 
13 | C[C@@H]1CC[C@H]2C(C)(C)[C@H]3C[C@@]12CC[C@@]3(C)O | inactive | 54.9 µM (active) | 43.6 µM (active) | inactive |  | 43.6 µM (active) | inactive |  | inactive | 
